Data from PubChem BioAssay.

What follows are compounds tested against Follistatin (Homo sapiens) (UniProt P19883) (assay: FST protein binding to printed compounds – biochemical, small-molecule microarray, 635/667 nm fluorescence, primary screen (AID 1132)). Conditions: 635 nm fluorescence, higher = more signal.
Sequence of Follistatin (Homo sapiens) (P19883 whole entry, looked up): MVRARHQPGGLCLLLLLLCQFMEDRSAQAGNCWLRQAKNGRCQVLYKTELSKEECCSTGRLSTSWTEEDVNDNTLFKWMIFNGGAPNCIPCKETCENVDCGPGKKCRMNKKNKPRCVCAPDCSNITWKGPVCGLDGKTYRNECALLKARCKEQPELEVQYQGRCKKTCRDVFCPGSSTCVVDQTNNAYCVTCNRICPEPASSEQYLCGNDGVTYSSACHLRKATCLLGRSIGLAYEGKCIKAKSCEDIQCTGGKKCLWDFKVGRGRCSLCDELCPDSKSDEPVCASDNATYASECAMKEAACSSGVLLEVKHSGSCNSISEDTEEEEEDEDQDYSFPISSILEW

SMILES | composite z-score
O=C1O[C@H](c2ccccc2)[C@H](c2ccccc2)N2[C@H]1[C@@H](C(=O)N1CCN(c3ncccn3)CC1)[C@]1(C(=O)Nc3ccccc31)[C@H]2c1ccc(OCCO)cc1 | 1.34
C=CCNC(=O)[C@@H]1[C@H]2C(=O)O[C@H](c3ccccc3)[C@H](c3ccccc3)N2[C@H](c2ccc(OCCO)cc2)[C@@]12C(=O)Nc1ccccc12 | 1.1
CC(C)C[C@@H]1NC(=O)[C@@H]2C[C@H](C(=O)NCCCCCC[N+](C)(C)C)[C@H](c3ccc(O)cc3)N2C1=O | 1.18
CCCC[C@H]1OB(O)C[C@H]2C1=C(C)C[C@H]1C(=O)N(Cc3ccccc3)C(=O)[C@H]12 | 0.797
COc1ccc(C#Cc2ccc3c(c2)[C@]2(C(=O)N3)[C@H](C(=O)NC[C@H](O)c3ccccc3)[C@H]3C(=O)O[C@H](c4ccccc4)[C@H](c4ccccc4)N3[C@@H]2c2ccc(OCCO)cc2)cc1 | 1.36
COCCOC(=O)N1C(=O)[C@@]2(c3cc(C#CCNC(N)=O)ccc31)[C@H](c1ccc(O)cc1)N1[C@H](c3ccccc3)[C@H](c3ccccc3)OC(=O)[C@H]1[C@@H]2C(=O)Nc1nc2ccccc2s1 | 1.33
COC(=O)[C@@]1(Cc2ccccc2)[C@H]2c3cc(C(=O)N4CCCC4)n(Cc4ccc(C)o4)c3C[C@H]2CN1C(=O)c1ccccc1 | -0.0668
COc1cc2c(cc1OC)CN(C(=O)[C@@H]1[C@H]3C(=O)O[C@H](c4ccccc4)[C@H](c4ccccc4)N3[C@H](c3ccccc3OCCO)[C@@]13C(=O)Nc1ccc(C#CCNC(N)=O)cc13)CC2 | 0.741
COC(=O)[C@@]1(Cc2ccc(OC)cc2)[C@H]2c3cc(C(=O)N(C)C)n(Cc4c(OC)[nH]cc(C)c4=O)c3C[C@H]2CN1C(=O)c1ccccc1 | 0.326
COCCOC(=O)N1C(=O)[C@@]2(c3cc(C#CCCO)ccc31)[C@H](C(=O)NC[C@H](O)c1ccccc1)[C@H]1C(=O)O[C@H](c3ccccc3)[C@H](c3ccccc3)N1[C@@H]2c1ccc(O)cc1 | 1.09
COC(=O)[C@]1(Cc2ccccc2N=[N+]=[N-])N=C(c2ccc(OCCCO)cc2)O[C@@H]1c1ccccc1N=[N+]=[N-] | 1.25
[N-]=[N+]=NCc1ccccc1[C@@H]1OC(c2ccc(OCCCO)cc2)=N[C@]1(Cc1ccccc1N=[N+]=[N-])C(=O)NCc1ccccc1 | 1.28
Cc1ccc(S[C@]2(C(=O)NC3CC3)CC(=O)N(C3CCCCC3)[C@@H]2c2ccc(CO)cc2I)cc1 | 1.26
CC(C)NC(=O)[C@@H]1c2ccccc2C(=O)N(Cc2ccccc2)[C@H]1c1ccc(CO)cc1 | -0.797
[N-]=[N+]=NCc1ccccc1[C@H]1OC(c2ccc(OCCCO)cc2)=N[C@@]1(CCS(=O)(=O)c1ccccc1)C(=O)N1CCOCC1 | 1.31
COc1cc(C(O)C2C=CC3C(=O)N(c4ccccc4)C(=O)C3N2Nc2ccc(C#N)cc2)cc(OC)c1OC (stereo unspecified) | 1.02
O=C1C2C=CC(C(O)c3ccc(B(O)O)cc3)N(Nc3ccccc3)C2C(=O)N1c1ccccc1 (stereo unspecified) | 0.0669
NCCCCCCNC(=O)[C@H]1C[C@H]2C(=O)NCC(=O)N2[C@H]1c1cccc(OCCO)c1 | 1.24

SMILES | composite z-score
COc1cccc(C(=O)O[C@H]2CC[C@]3(C)C4=C(CCC3C2(C)C)[C@]2(C)CC[C@H]([C@H](C)CCCC(C)C)[C@@]2(C)CC4)c1 (stereo partly specified) | 0.649
CCOC(=O)C[C@H]1[C@H](OC(=O)Cc2ccc3c(c2)OCO3)[C@@H](NC(=O)c2ccc(-c3ccccc3)cc2)c2cc(OCCCO)ccc2N1C(=O)c1ccccc1 | 0.526
O=C1OCCC=C[C@H]2OC34C=CCN(Cc5ccccc5)C(=O)[C@H]3N(CCCCCO)C(=O)[C@@H]4C12 (stereo partly specified) | -0.618
CS(=O)(=O)CCOC(=O)C1=CC(CCCO)=CC(c2cccs2)N(Cc2cc3c(cc2Br)OCO3)C=C1C(=O)OCCS(C)(=O)=O (stereo unspecified) | 1.28
O=C1O[C@@H](c2ccccc2)[C@@H](c2ccccc2)N2[C@@H](c3ccc(OCCO)cc3)[C@]3(C(=O)Nc4ccc(C#CC5=CCCCC5)cc43)[C@@H](C(=O)O)[C@H]12 | 0.878
C=CC[C@@]1(C(=O)NCC(O)CO)N=C(c2ccc(OCCCO)cc2)O[C@@H]1c1ccccc1N=[N+]=[N-] (stereo partly specified) | 0.849
NC(=O)NCC#Cc1ccc2c(c1)[C@]1(C(=O)N2)[C@H](C(=O)NC[C@H](O)c2ccccc2)[C@H]2C(=O)O[C@H](c3ccccc3)[C@H](c3ccccc3)N2[C@@H]1c1ccc(O)cc1 | 1.17
CC(=O)NCCCC[C@@H]1NC(=O)[C@H]2C[C@@H](C(=O)NCCCCCC[N+](C)(C)C)[C@@H](c3cccc(OCCO)c3)N2C1=O | 1.4
COC(=O)[C@@]1(Cc2ccc(F)cc2)[C@H]2c3cc(C(=O)N(C)C)n(CCc4ccccn4)c3C[C@H]2CN1C(=O)c1ccccc1 | 0.78
CN(C)CCCNC(=O)[C@@]1(Cc2ccccc2I)c2ccccc2C(=O)N(Cc2ccccc2C(F)(F)F)[C@H]1c1ccc(CO)cc1 | -0.781
NC(=O)NCC#Cc1ccc2c(c1)[C@]1(C(=O)N2)[C@H](C(=O)N2CCCCCCC2)[C@H]2C(=O)O[C@H](c3ccccc3)[C@H](c3ccccc3)N2[C@@H]1c1ccc(OCCO)cc1 | 1.47
O=C(O)[C@@]1(Cc2ccccc2)N=C(c2ccc(OCCCO)cc2)O[C@H]1c1ccccc1 | 0.572
CCOC(=O)C1=CCC(c2ccc([N+](=O)[O-])cc2)N(S(=O)(=O)c2ccc(C)cc2)C1 (stereo unspecified) | 0.261
COCCOC(=O)N1C(=O)[C@@]2(c3cc(C#CCCO)ccc31)[C@H](c1ccc(O)cc1)N1[C@H](c3ccccc3)[C@H](c3ccccc3)OC(=O)[C@H]1[C@@H]2C(N)=O | 0.931
COc1ccc(C(O)C2C=CC3C(=O)NC(=O)C3N2Nc2ccccn2)cc1OCc1ccccc1 (stereo unspecified) | -0.101
O=C1OCC=C[C@H]2OC34C=CCN(c5ccc6ccccc6c5)C(=O)[C@H]3N(CCCO)C(=O)[C@@H]4[C@@H]12 (stereo partly specified) | 0.0786
CCC[C@@H]1C=C(C(=O)O)[C@H](c2ccc(C)cc2)N1S(=O)(=O)c1ccc(C)cc1 | 0.118
COC(=O)c1ccc(C23CC2(C(NP(=O)(c2ccccc2)c2ccccc2)c2ccccc2)C3)cc1 (stereo unspecified) | 1.11
